According to the supplement of paper PMC8253809:
Several values for one entry are separate records, joined by “and”; a condition that tells them apart may be missing. Identical values can stand only once.

Assays:
Assay in all cases: growth inhibition (% activity, log2 RLU normalised to DMSO / staurosporine); higher = more growth inhibition
Conditions in all cases: 33 µM
DIPGX29 = test system: DIPGX29 (H3.3 K27M diffuse intrinsic pontine glioma line)
Outline: (§1)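 For each approved drug, the growth-inhibition value is the replicate median of per-plate normalised CellTiter-Glo data. Luminescence was log2-transformed and expressed as % activity between solvent and positive control wells. Drugs were applied in triplicate at a single final concentration of about 33 μM for 7 days at 37 °C, 5% CO2 to pHGG cell lines and H9-derived neural stem cells.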

DIPGX37 = test system: DIPGX37 (H3.3 K27M diffuse intrinsic pontine glioma line)
Outline: as §1

DIPGX7 = test system: DIPGX7 (H3.3 K27M diffuse intrinsic pontine glioma line)
Outline: as §1

DIPGX9 = test system: DIPGX9 (diffuse intrinsic pontine glioma line)
Outline: as §1

HGGX39 = test system: HGGX39 (paediatric high-grade glioma line)
Outline: as §1

HGGX6 = test system: HGGX6 (H3.3 G34R paediatric high-grade glioma line)
Outline: as §1

HNSC = test system: HNSC
Outline: as §1

SUDIPGIV = test system: SUDIPGIV (diffuse intrinsic pontine glioma line)
Outline: as §1

SUDIPGVI = test system: SUDIPGVI (diffuse intrinsic pontine glioma line)
Outline: as §1

SUDIPGXIII = test system: SUDIPGXIII (diffuse intrinsic pontine glioma line)
Outline: as §1

Compound | growth inhibition (DIPGX29) | growth inhibition (DIPGX37) | growth inhibition (DIPGX7) | growth inhibition (DIPGX9) | growth inhibition (HGGX39) | growth inhibition (HGGX6) | growth inhibition (HNSC) [%] | growth inhibition (SUDIPGIV) | growth inhibition (SUDIPGVI) | growth inhibition (SUDIPGXIII)
CN(C)CCCC1(c2ccc(F)cc2)OCc2cc(C#N)ccc21 (stereo not drawn) | 1.68% | 3.31% | 3.03% | 1.7% | 2.63% | 3.21% | -0.115 | 1.18% | 1.71% | 0.506%
Cc1onc(-c2ccccc2)c1C(=O)N[C@@H]1C(=O)N2[C@@H]1SC(C)(C)[C@@H]2C(=O)O | -1.74% | -1.12% | -1.18% | -0.122% | -0.815% | 0.0702% | -4.11 | 0.237% | 0.245% | -1.71%
NCC(=O)CCC(=O)O | -0.565% | 0.832% | -1.28% | 0.54% | 0.759% | 1.54% | -1.87 | 0.45% | 0.00902% | 0.537%
Nc1ccc(S(N)(=O)=O)cc1 | -0.377% | 1.14% | 0.22% | 1.31% | 2.44% | 0.596% | -1.62 | -1.35% | 0.652% | 1.2%
CCOC(=O)[C@H](CCc1ccccc1)N[C@H]1CS[C@H](c2cccs2)CN(CC(=O)O)C1=O | -2.15% | 0.457% | 0.303% | -0.286% | 0.0238% | 0.0397% | 1.94 | -0.624% | -2.82% | 0.0387%
COc1cc(C(=O)NS(=O)(=O)c2ccccc2C)ccc1Cc1cn(C)c2ccc(NC(=O)OC3CCCC3)cc12 | -0.736% | 1.77% | 0.79% | -1.19% | 1.49% | -2.28% | -0.546 | -0.0974% | 1.76% | 0.405%
COc1ccc2[nH]cc(CCNC(C)=O)c2c1 | -2.35% | -0.423% | -1.32% | -1.49% | -1.11% | -2.19% | -1.52 | -1.67% | -0.827% | -1.28%
Cc1c(NC(=O)c2cccnc2)c(=O)n(-c2ccccc2)n1C | 2.04% | 3.56% | 2.88% | 1.83% | 2.64% | 2.09% | 2.9 | 1.6% | 5.52% | -1.54%
CNC(=O)c1ccccc1Sc1ccc2c(/C=C/c3ccccn3)n[nH]c2c1 | 12.6% | 6.36% | 11.4% | 17.5% | 10.9% | 20.3% | 60.4 | 4.73% | 0.631% | 5.66%
CN(C)c1nc(N(C)C)nc(N(C)C)n1 | -3.35% | -1.75% | -1.42% | -3.04% | -3.6% | -3.16% | -5.97 | -3.04% | -2.53% | -0.234%
CC(C)[N+]1(C)[C@@H]2CC[C@H]1C[C@@H](OC(=O)C(CO)c1ccccc1)C2 (stereo partly drawn) | -0.758% | 3.5% | 0.48% | 0.945% | 1.73% | 2.16% | -1.56 | -0.725% | 2.4% | 0.743%
CC[C@]1(O)C[C@H]2CN(CCc3c([nH]c4ccccc34)[C@@](C(=O)OC)(c3cc4c(cc3OC)N(C=O)[C@H]3[C@@](O)(C(=O)OC)[C@H](OC(C)=O)[C@]5(CC)C=CCN6CC[C@]43[C@@H]65)C2)C1 | 23.4% | 12.5% | 15.1% | 22.7% | 21.3% | 17.5% | 60.5 | 35.7% | 38.9% | 30.9%
CCCNC(=O)NS(=O)(=O)c1ccc(Cl)cc1 | 2.28% | 4.25% | 2.73% | 6.15% | 3.29% | 2.21% | 9.27 | 2.61% | 2.64% | 0.944%
N=C(N)NC(=O)c1nc(Cl)c(N)nc1N | 1.79% and -1.36% | 1.85% and 0.649% | 1.7% and 0.904% | 2.64% and 0.337% | 2.38% and 4% | -0.794% and 0.512% | – | 7.17% and 6.85% | 2.25% and 2.53% | -0.984% and -0.159%
CO[C@H]1/C=C/O[C@@]2(C)Oc3c(C)c(O)c4c(O)c(c5c(nc6cc(C)ccn65)c4c3C2=O)NC(=O)/C(C)=C\C=C\[C@H](C)[C@H](O)[C@@H](C)[C@@H](O)[C@@H](C)[C@H](OC(C)=O)[C@@H]1C | -0.23% | 1.09% | 0.284% | 1.81% | 1.27% | 1.5% | 0.942 | -1.07% | 1.39% | -1.05%
CCCCCCCCCCCCCCCC[N+](C)(C)CCN(Cc1ccc(OC)cc1)c1ncccn1 | 59.2% | 55.6% | 57.6% | 55.3% | 59.2% | 62% | 57.8 | 57.6% | 56.7% | 42.9%
O=P(O)(O)C(O)(Cn1ccnc1)P(=O)(O)O | 0.235% | 2.6% | 0.072% | 1.97% | 2.08% | 1.84% | 1.26 | 1.08% | 4.43% | -0.376%
CCOC(=O)C1=C(COCCN)NC(C)=C(C(=O)OC)C1c1ccccc1Cl (stereo not drawn) | 15% and 3.31% | 4.6% and -0.383% | 5.13% and -0.147% | 4.27% and -0.283% | 6.07% and -2.96% | 6.22% and 0.934% | – | 1.11% and -4.26% | 3.83% and -2% | 0.181% and 0.61%
COc1ccc(-n2nc(C(N)=O)c3c2C(=O)N(c2ccc(N4CCCCC4=O)cc2)CC3)cc1 | -1.17% | -0.875% | 0.291% | 0.547% | 1.79% | 1.04% | -3.66 | -1.21% | 1.14% | 0.63%
COC1C(O)CC(=O)OC(C)CC=CC=CC(OC2CCC(N(C)C)C(C)O2)C(C)CC(CC=O)C1OC1OC(C)C(OC2CC(C)(O)C(O)C(C)O2)C(N(C)C)C1O (stereo not drawn) | 0.981% | 1.73% | -0.322% | 0.622% | 1.26% | 1.89% | -0.2 | -0.377% | 1.86% | 0.183%
c1cc(CN2CCCNCCNCCCNCC2)ccc1CN1CCCNCCNCCCNCC1 | 1.86% | 3.43% | 1.65% | 2.55% | 4.18% | 5.37% | 11.8 | 12.5% | 5.04% | 3.18%
CCn1cc(C(=O)O)c(=O)c2cc(F)c(N3CCNC(C)C3)c(F)c21 (stereo not drawn) | -4.04% | -2.84% | -0.94% | -2.66% | -4.99% | -5.88% | 9.04 | -2.28% | -4.26% | 1.13%
CCCN(CCC)S(=O)(=O)c1ccc(C(=O)O)cc1 | -1.26% | 2.49% | 0.672% | 0.0871% | 1.02% | -3.52% | 8.98 | 1.56% | -6.21% | 0.262%
